In the library only some 3.5% were active in any assay of this set; here they are far more common.
Pf apPOL inh = Pf-apPOL inhibitors, biochemical, fluorescence; Recombinant Pf-apPOL, molecular beacon fluorescence, 1.5 h; Plasmodium falciparum apicoplast DNA polymerase (apPOL); inhibition, % at 10 µM; 210,000 compounds, 0.25% hits; AID 1794808, 2022
mHTT CaM bind = mutant huntingtin-calmodulin interaction inhibitors – biochemical, AlphaScreen, primary screen | AlphaScreen His-mHTT/GST-CaM binding, luminescence | inhibition, % at 15 µM | 190,000 compounds, 3.6% hits | AID 1671202, 2021;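 note: 0% = both proteins with DMSO and 100% = one protein alone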
Numbers without * were called inactive; . = no result given. Cut-off read from the data, not from the text of the source: active = inhibition above about 50%; inactive = the rest.

SMILES	Pf apPOL inh	mHTT CaM bind
COc1cccc(CN=Cc2[nH]c3ccc(Br)c(Cl)c3c2O)c1OC	-3	14
Cc1ccc(C(=O)N2CCC(CCNS(=O)(=O)c3ccc(F)c(Cl)c3)CC2)cc1	0	62*
CC[C@H]1C(c2ccccc2)=NN(c2ccccc2)[C@@H]1CO	-6	12
CCOc1ccc(N(CC)C(=O)c2nc(C)n(C3CCN(S(C)(=O)=O)CC3)c2C)cc1	-4	12
COc1ccc(CNc2ccc(F)c(Cl)c2)cc1	13	-37
Cc1nc(-c2cccnc2)nc2c1CCC(=O)N2CCN1CCCC1	58*	23
COc1cccc(C(=O)C=C2NC(=O)CS2)c1	-7	.
COc1cc(Cl)ccc1C(=O)N1CCc2nc3cc[nH]n3c(=O)c2C1	-3	21
COc1ccc(OC)c(Nc2ncc3c(n2)CCN(Cc2ccc(OC)cc2OC)C3)c1	-3	91*
O=C(Nc1c2c(nn1-c1ccc(Oc3ccccc3)cc1)CSC2)C1CC1	-10	56*
CCCN(CCC)CCNC(=O)CSc1nc2nc(C)c(Cc3ccccc3)c(C)n2n1	-8	3
Cc1ccc(C)c(NC(=O)CN2CCC3(CC2)N=C(c2ccc(F)cc2)C(=O)N3)c1	8	51*
c1cnc(N2CCN(C3CCCCCC3)CC2)nc1	-2	-3
CCC(=O)NC(c1ccco1)c1ccc2cccnc2c1O (stereo unspecified)	3	100*
Cc1sc2ccn(Cc3ccc(F)cc3)c(=O)c2c1C(=O)N1CCCC(C)C1 (stereo unspecified)	1	66*
CC(C)N1CCc2nc(NC(=O)CN3C(=O)c4ccccc4C3=O)sc2C1	-6	0
CC(C)c1cc(C2CCCN2C(=O)c2nn(C)cc2Cl)on1 (stereo unspecified)	4	0
O=C(O)c1ccc(NC(=O)c2cc3ccccc3o2)cc1	-1	0
O=C(NCc1ccccc1)C1CCN(c2nc3ccsc3c(=O)n2-c2ccccc2)CC1	-3	26
CCN(Cc1cn(C)nc1C)C(=O)c1cn2ccccc2n1	1	-2
Cc1ccc2nc(-c3cc(N=Cc4cccc([N+](=O)[O-])c4O)ccc3O)[nH]c2c1	0	59*
CCC(C)NC(=O)c1csc(-c2ccncc2)n1 (stereo unspecified)	0	-5
Cc1ccc(NC(=O)CCNS(=O)(=O)c2ccc(Br)s2)cc1F	-10	-6
CC(=O)NC(c1ccc(N(C)C)cc1)c1cc(Cl)c2cccnc2c1O (stereo unspecified)	-5	96*
Cc1ccc(C)c(-c2csc(=Nc3ccccc3)n2CCCO)c1	-3	100*
SMILES	Pf apPOL inh	mHTT CaM bind
O=C(Nc1ccccc1O)/C(=C1\Nc2ccc([N+](=O)[O-])cc2N1)[N+](=O)[O-]	5	20
C#CCOc1c(Cl)cc(/C=C2\NC(=O)NC2=O)cc1Cl	2	22
CNC(=O)c1cc2c(=O)n(C)c3ccccc3n2n1	-4	-13
CCN1CCC2(CC1)N=C(c1ccccc1O)CC(c1ccc(Cl)cc1)N2 (stereo unspecified)	-2	60*
O=c1c(Cl)c(Cl)cnn1-c1ccc([N+](=O)[O-])cc1	-7	-1
Cc1cccc(C2CC(c3ccc(Br)cc3)Nc3nc(N)nn32)c1 (stereo unspecified)	0	55*
O=C(Nc1cccc(Cl)c1)c1ccc(F)c(S(=O)(=O)NC2CCCC2)c1	0	-1
CCc1ccc(NC(=O)c2ccc(F)c(S(=O)(=O)NCc3ccccc3OC)c2)cc1	-5	2
O=C(c1ccncc1)N1CCc2c(nc3cc(-c4ccccc4Cl)[nH]n3c2=O)C1	2	10
CN(CC#CCC(O)(c1ccccc1)c1ccccc1)Cc1ccccc1	-4	87*
COc1cccc(C(=O)N2CC(C(=O)N3CCCCC3)C(c3ccccc3)C2)c1 (stereo unspecified)	-1	4
Fc1cccc(-c2nc(-c3cn(-c4ccccc4)nn3)no2)c1	1	-5
O=[N+]([O-])c1cc(Br)c2nsnc2c1Br	-6	30
O=C(Sc1n[nH]c(=O)[nH]c1=O)c1cccc(Br)c1	-5	4
COc1ccc(-c2n[nH]c3c2C(c2ccc(OC)cc2)N(c2ccccc2)C3=O)cc1 (stereo unspecified)	-2	43
Clc1cccc(C2CC(c3ccc(I)cc3)Nc3ncnn32)c1 (stereo unspecified)	-3	51*
O=C(Nc1ncn[nH]1)c1ccc2nc(-c3ccco3)c(-c3ccco3)nc2c1	8	34
COCOCCn1cc(CN2CCS(=O)(=O)N(Cc3ccc(-c4ccc(C)cc4)cc3)C(C(C)C)C2=O)nn1 (stereo unspecified)	-12	10
O=[N+]([O-])c1cc2cccnc2c2ncccc12	.	100*
CC1=NN(c2nc(-c3ccccc3O)cs2)C(=O)C1	-6	98*
O=C1CC(c2ccco2)CC2=C1C(c1ccc(Cl)cc1)C1=C(N2)c2ccccc2C1=O (stereo unspecified)	-3	64*
O=C(Nc1ccc(-c2nc3ccccc3s2)c(O)c1)c1cccc(F)c1	-3	-2
COC(CNC(=O)c1cnn2c(C)c(Cc3cc(C)ccc3C)c(C)nc12)OC	-10	61*
Clc1cc2cccnc2c2ncccc12	.	100*
CCc1cc(C(=O)NCc2ccc(C)cc2)nc2ccnn12	-5	-52
SMILES	Pf apPOL inh	mHTT CaM bind
CNC(=O)C(=O)Nc1cccc(Cl)c1Cl	-2	-2
OC(CCN1CCCCC1)c1ccc(-c2ccccc2)cc1 (stereo unspecified)	-4	.
Cn1c(/C=C/c2ccc([N+](=O)[O-])o2)nc2ccccc2c1=O	-4	3
Cc1cc(C)n(-c2ccc(Nc3ccc(NC(=O)c4ccco4)cc3)nn2)n1	-8	67*
CCOc1cc2c(c([N+](=O)[O-])c1)NC(c1ccc([N+](=O)[O-])cc1)C1CC=CC21 (stereo unspecified)	1	50*
O=C(O)c1ccnc(-c2cc(C(=O)O)ccn2)c1	-23	.
CN1CCCc2cc(CCNS(=O)(=O)c3cccs3)ccc21	-5	51*
O=C(c1cc2nc(-c3ccco3)cc(C(F)(F)Cl)n2n1)N1CCc2ccccc21	2	1
COc1ccc(C2=N/C(=C\C=C\c3ccccc3OC)C(=O)O2)c(Cl)c1	-3	8
COc1ccc(C)cc1NS(=O)(=O)CC(C)C	-4	6
O=C1C(Nc2ccc(Br)cc2)=C(N2CCCCC2)C(=O)c2ccccc21	11	95*
O=C(c1ccc2c(c1)C1C=CCC1C(c1cccc([N+](=O)[O-])c1)N2)N1CCCCC1 (stereo unspecified)	-1	81*
C1=C(c2ccc3c(c2)c2c4n3CCNC4CCC2)CCC1 (stereo unspecified)	2	55*
O=C1C=CC2=C3c4cc(O)c(O)cc4CC3(O)COC2=C1O (stereo unspecified)	50*	.
CC(=O)n1c(/C=C2\N=C(c3ccc([N+](=O)[O-])cc3Cl)OC2=O)cc2ccccc21	-7	12
Cc1oc(C2CCN(C(=O)c3ccc(Cl)cc3)CC2)nc1C(=O)N1CCCC1	-5	11
NC(=O)c1ccc(N=c2oc3c(Cl)cc(Cl)cc3cc2C(N)=O)cc1	-6	1
CC(C)C(=O)N1CCc2c(c(C(=O)NCc3ccc(Cl)cc3)nn2C)C1	-6	71*
COc1cccc(C2C(C#N)=C(N)Oc3n[nH]c(C)c32)c1 (stereo unspecified)	0	-1
C=CCOc1ccccc1CN1CCN(c2ccc([N+](=O)[O-])cc2)CC1	1	38
CCCC1N=C(c2ccc(Cl)cc2)CC(c2cccc(OC)c2O)N1 (stereo unspecified)	-4	52*
COc1ccc(-c2nnc(NC(=O)c3ccc(S(=O)(=O)N4CCCCC4)cc3)o2)cc1	74*	-1

Bioassay records from PubChem BioAssay.
